# Laboratory results taken from article PMC7862700, “An all-to-all approach to the identification of sequence-specific readers for epigenetic DNA modifications on cytosine”.
# How the values were obtained:
# Assay in all cases: DAPPL (digital affinity profiling via proximity ligation, sequencing); 10 mM Tris-HCl pH 7.5, 50 mM NaCl, 1 mM DTT, 4% glycerol, room temperature, 30 min; GST-TFs on glutathione beads, 16-mer random dsDNA library, 0.1% formaldehyde crosslink after washing; high values mean tight binding
# Conditions in all cases: protein: recombinant; tags: N-terminal GST; dsDNA, one strand shown
# [1] = biological target: T1, FLI1 (Homo sapiens, UniProt Q01543 1-452)
# T1 sequence: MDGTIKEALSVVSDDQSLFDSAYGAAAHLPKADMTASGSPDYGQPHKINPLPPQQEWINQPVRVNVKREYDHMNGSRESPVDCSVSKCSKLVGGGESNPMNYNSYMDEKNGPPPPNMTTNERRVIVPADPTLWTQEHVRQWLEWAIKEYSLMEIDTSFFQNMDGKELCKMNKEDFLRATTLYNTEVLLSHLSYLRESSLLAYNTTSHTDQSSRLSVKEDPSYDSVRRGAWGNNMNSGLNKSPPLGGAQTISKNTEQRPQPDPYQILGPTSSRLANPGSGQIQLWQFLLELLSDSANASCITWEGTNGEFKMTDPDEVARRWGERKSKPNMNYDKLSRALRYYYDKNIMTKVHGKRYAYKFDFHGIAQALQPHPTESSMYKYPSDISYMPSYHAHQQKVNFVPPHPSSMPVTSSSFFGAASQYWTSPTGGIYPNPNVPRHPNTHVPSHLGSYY
# Procedure, shortened: (§1)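 After expression in yeast as GST fusions, human transcription factors were bound to glutathione beads, DNA-barcoded and mixed with a tag-only sample. The pools were incubated with 200 nmole of a 16-mer random double-stranded DNA library in Tris/NaCl/DTT/glycerol buffer (30 min, room temperature), washed and crosslinked with 0.1% formaldehyde. Proximity ligation with BsaI/T4 ligase ran for 1 h at 37 °C, before PCR amplification and sequencing on an Illumina NextSeq500. Binding signal is a hexamer's read frequency for a factor divided by its frequency for the tag-only sample.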
# [2] = biological target: T2, ELK1 (Homo sapiens, UniProt P19419 1-428)
# T2 sequence: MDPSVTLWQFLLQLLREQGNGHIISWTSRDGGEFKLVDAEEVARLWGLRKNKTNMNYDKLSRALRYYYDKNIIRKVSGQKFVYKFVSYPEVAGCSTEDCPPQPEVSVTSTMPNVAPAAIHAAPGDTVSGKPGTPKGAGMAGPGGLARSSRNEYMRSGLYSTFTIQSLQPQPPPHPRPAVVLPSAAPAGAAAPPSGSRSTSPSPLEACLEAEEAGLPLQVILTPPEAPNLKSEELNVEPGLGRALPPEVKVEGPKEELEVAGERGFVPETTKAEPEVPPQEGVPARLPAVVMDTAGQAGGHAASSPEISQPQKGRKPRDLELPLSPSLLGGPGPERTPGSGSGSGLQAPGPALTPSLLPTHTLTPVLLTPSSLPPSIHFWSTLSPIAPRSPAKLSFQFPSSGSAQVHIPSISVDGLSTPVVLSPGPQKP
# Procedure, shortened: as §1
# [3] = biological target: T3, GABPA (Homo sapiens, UniProt Q06546 1-454)
# T3 sequence: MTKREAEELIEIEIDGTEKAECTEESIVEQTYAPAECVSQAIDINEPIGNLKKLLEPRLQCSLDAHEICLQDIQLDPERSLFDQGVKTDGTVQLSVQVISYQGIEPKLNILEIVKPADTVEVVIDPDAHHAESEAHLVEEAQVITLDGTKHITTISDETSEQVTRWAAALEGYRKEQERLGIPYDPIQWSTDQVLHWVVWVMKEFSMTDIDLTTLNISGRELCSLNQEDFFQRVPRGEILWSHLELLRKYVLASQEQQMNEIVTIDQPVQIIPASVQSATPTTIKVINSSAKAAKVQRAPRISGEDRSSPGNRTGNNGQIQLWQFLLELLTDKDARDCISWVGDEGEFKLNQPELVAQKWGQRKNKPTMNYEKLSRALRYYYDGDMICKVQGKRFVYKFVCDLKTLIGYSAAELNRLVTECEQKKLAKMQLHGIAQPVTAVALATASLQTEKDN
# Procedure, shortened: as §1
# [4] = biological target: T4, ERG (Homo sapiens, UniProt P11308 1-479)
# T4 sequence: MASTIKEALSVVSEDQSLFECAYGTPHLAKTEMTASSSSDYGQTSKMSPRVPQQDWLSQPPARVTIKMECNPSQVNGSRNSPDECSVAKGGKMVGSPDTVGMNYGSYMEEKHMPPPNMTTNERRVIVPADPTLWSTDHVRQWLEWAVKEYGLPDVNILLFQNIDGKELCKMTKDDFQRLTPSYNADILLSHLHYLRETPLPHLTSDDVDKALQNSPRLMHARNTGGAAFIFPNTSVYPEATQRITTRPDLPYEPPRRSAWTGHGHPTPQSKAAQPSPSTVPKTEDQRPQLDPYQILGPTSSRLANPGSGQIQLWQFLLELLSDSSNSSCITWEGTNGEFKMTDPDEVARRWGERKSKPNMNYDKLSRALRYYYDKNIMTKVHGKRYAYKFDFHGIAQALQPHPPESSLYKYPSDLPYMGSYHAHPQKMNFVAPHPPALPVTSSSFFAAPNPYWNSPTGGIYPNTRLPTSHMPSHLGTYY
# Procedure, shortened: as §1
# [5] = biological target: ELF1 (Homo sapiens, UniProt P32519 1-619)
# Sequence of ELF1 (P32519 whole entry): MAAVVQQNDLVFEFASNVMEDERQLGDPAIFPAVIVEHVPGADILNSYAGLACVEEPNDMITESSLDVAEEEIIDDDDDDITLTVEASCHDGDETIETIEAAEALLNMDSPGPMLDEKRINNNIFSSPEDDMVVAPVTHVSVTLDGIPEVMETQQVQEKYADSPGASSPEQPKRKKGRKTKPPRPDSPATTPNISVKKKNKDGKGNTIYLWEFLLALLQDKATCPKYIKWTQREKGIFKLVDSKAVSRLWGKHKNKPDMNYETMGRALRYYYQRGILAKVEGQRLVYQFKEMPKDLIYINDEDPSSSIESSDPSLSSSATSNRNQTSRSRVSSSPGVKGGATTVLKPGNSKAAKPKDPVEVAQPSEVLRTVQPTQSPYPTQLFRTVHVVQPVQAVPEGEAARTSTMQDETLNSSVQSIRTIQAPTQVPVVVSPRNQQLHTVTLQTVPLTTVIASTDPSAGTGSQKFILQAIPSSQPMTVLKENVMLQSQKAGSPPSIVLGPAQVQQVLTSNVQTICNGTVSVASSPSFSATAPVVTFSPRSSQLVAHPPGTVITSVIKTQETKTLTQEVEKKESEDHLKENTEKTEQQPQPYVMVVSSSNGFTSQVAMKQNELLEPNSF
# Procedure, shortened: as §1
# [6] = biological target: T5, EHF (Homo sapiens, UniProt Q9NZC4 1-300)
# T5 sequence: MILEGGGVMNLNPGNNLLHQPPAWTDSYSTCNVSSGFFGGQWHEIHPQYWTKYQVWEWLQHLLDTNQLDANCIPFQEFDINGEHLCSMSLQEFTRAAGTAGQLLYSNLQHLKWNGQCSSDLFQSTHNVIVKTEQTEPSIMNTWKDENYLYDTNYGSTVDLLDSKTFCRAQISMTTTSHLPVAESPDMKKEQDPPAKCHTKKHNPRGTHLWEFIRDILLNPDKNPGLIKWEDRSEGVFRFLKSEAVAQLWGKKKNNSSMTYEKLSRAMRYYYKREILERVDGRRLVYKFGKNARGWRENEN
# Procedure, shortened: as §1
# [7] = biological target: SPI1 (Homo sapiens, UniProt P17947 1-270)
# Procedure, shortened: as §1
# [8] = biological target: SPIB (Homo sapiens, UniProt Q01892 1-262)
# Sequence of SPIB (Q01892 whole entry): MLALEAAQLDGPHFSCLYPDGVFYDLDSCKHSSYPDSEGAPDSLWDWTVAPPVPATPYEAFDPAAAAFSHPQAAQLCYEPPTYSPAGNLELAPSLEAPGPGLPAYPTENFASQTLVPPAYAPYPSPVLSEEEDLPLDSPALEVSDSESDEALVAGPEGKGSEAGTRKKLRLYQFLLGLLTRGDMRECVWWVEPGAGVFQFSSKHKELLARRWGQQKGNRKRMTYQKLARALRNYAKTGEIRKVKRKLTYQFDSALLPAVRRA
# Procedure, shortened: as §1
# [9] = biological target: T6, ELK3 (Homo sapiens, UniProt P41970 1-407)
# T6 sequence: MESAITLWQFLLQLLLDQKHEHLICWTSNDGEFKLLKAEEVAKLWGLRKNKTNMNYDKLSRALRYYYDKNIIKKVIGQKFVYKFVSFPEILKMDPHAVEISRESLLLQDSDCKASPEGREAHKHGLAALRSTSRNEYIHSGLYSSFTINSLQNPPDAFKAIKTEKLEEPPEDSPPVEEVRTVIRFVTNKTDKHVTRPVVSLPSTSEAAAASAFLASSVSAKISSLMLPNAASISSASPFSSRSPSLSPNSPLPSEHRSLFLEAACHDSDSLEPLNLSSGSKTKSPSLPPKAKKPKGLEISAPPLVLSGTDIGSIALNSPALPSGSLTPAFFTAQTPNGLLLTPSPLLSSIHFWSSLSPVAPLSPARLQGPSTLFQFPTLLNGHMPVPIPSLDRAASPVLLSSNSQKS
# Procedure, shortened: as §1
# [10] = biological target: T7, FEV (Homo sapiens, UniProt Q99581 1-238)
# T7 sequence: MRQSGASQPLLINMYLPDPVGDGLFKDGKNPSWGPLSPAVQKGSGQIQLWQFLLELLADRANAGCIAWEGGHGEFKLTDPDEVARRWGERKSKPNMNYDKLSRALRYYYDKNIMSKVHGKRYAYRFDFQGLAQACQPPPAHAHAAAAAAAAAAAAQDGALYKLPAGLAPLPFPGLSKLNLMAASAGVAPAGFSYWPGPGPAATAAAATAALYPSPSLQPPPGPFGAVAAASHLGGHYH
# Procedure, shortened: as §1
# [11] = biological target: ETV5 (Homo sapiens, UniProt P41161 1-510)
# Sequence of ETV5 (P41161 whole entry): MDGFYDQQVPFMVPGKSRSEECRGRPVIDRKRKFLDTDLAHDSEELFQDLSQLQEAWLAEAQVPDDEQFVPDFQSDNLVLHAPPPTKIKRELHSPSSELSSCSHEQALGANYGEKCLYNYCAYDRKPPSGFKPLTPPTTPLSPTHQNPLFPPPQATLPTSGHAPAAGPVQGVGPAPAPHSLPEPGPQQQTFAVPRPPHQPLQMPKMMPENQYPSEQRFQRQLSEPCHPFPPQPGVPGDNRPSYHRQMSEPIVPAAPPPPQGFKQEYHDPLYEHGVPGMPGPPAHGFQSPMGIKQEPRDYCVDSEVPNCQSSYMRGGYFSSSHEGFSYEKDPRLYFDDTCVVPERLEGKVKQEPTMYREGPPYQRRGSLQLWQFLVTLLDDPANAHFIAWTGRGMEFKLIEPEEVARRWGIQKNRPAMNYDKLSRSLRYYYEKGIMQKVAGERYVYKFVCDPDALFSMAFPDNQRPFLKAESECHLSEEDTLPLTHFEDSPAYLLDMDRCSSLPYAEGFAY
# Procedure, shortened: as §1
# [12] = biological target: T8, SPIC (Homo sapiens, UniProt Q8N5J4 1-248)
# T8 sequence: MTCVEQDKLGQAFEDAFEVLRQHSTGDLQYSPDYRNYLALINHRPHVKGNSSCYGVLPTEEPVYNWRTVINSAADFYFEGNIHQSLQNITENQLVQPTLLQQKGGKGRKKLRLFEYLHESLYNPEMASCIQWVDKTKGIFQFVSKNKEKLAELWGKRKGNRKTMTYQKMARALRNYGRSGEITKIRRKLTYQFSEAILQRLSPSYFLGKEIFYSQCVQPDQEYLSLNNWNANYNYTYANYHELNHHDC
# Procedure, shortened: as §1
# [13] = biological target: ELF4 (Homo sapiens, UniProt Q99607 1-663)
# Sequence of ELF4 (Q99607 whole entry): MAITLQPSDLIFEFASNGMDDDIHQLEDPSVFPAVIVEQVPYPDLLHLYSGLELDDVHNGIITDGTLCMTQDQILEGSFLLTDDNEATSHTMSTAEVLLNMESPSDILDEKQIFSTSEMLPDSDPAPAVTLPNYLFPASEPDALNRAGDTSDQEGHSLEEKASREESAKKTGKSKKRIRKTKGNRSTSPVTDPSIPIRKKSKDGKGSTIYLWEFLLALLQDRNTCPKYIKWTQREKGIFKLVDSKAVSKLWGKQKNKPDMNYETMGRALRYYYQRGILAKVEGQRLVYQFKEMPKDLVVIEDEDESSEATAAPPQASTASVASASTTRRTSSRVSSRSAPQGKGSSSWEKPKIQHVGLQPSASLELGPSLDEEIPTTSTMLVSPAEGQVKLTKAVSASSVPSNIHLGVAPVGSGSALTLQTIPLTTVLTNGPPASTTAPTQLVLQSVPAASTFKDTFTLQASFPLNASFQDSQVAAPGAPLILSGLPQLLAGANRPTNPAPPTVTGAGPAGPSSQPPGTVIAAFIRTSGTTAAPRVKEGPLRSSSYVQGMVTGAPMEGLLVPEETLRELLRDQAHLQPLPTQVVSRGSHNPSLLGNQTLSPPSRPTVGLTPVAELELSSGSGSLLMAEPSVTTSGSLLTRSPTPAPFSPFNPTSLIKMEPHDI
# Procedure, shortened: as §1
# [14] = biological target: T9, ELK4 (Homo sapiens, UniProt P28324-2 1-405)
# T9 sequence: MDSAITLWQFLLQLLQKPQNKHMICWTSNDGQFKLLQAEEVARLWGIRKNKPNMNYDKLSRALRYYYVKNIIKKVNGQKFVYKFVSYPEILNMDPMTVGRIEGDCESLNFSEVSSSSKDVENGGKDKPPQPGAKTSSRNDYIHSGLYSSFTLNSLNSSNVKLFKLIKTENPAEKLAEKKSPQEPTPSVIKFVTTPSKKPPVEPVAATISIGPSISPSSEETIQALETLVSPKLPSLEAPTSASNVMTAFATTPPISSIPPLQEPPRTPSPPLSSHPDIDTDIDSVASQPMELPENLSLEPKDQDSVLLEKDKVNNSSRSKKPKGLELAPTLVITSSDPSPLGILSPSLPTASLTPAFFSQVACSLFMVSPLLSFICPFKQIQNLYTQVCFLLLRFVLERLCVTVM
# Procedure, shortened: as §1
# [15] = biological target: T10, ETV2 (Homo sapiens, UniProt O00321 1-342)
# T10 sequence: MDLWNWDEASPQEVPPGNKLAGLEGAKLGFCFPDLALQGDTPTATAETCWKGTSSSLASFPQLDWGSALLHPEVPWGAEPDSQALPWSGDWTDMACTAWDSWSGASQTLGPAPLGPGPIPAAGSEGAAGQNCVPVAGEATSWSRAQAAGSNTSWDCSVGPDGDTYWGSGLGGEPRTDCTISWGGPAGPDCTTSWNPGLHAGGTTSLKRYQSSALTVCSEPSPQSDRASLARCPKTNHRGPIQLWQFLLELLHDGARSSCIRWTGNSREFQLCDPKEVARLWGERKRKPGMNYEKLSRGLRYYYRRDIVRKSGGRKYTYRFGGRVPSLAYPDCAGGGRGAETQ
# Procedure, shortened: as §1
# [16] = biological target: T11, ELF3 (Homo sapiens, UniProt P78545 1-371)
# T11 sequence: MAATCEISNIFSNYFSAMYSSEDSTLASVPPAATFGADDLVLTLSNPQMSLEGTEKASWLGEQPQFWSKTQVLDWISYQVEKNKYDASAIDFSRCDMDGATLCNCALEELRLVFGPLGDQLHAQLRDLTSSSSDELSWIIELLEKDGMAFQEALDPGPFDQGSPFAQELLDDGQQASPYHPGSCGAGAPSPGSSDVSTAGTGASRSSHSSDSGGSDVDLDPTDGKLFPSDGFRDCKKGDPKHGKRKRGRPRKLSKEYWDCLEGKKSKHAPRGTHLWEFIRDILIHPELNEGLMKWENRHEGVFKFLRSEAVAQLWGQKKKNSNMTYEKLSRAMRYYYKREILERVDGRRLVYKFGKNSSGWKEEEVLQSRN
# Procedure, shortened: as §1
# [17] = biological target: ETV1 (Homo sapiens, UniProt P50549 1-477)
# Sequence of ETV1 (P50549 whole entry): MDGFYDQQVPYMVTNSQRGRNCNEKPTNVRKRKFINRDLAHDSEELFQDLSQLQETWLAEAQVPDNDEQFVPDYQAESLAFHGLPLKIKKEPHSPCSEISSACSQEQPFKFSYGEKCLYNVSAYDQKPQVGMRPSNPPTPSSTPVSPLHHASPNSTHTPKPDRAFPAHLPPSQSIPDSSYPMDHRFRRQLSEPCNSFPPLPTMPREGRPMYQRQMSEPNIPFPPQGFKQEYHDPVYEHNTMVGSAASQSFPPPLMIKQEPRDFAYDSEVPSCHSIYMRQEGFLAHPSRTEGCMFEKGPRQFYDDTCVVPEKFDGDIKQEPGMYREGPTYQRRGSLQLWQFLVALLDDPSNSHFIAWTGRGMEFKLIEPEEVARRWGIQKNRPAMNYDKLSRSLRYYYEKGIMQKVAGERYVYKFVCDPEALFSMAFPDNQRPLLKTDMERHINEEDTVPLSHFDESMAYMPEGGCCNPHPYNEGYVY
# Procedure, shortened: as §1
Sequence,binding signal [1],binding signal [2],binding signal [3],binding signal [4],binding signal [5],binding signal [6],binding signal [7],binding signal [8],binding signal [9],binding signal [10],binding signal [11],binding signal [12],binding signal [13],binding signal [14],binding signal [15],binding signal [16],binding signal [17]
TGGCAG,"1.19 fold enrichment (6-mer frequency, TF over GST control)","1.09 fold enrichment (6-mer frequency, TF over GST control)","1.07 fold enrichment (6-mer frequency, TF over GST control)","1.01 fold enrichment (6-mer frequency, TF over GST control)","1.06 fold enrichment (6-mer frequency, TF over GST control)","1.11 fold enrichment (6-mer frequency, TF over GST control)","1.1 fold enrichment (6-mer frequency, TF over GST control)","1.12 fold enrichment (6-mer frequency, TF over GST control)","1.21 fold enrichment (6-mer frequency, TF over GST control)","1.18 fold enrichment (6-mer frequency, TF over GST control)","1.07 fold enrichment (6-mer frequency, TF over GST control)","1.05 fold enrichment (6-mer frequency, TF over GST control)","1.02 fold enrichment (6-mer frequency, TF over GST control)","1.01 fold enrichment (6-mer frequency, TF over GST control)","1.29 fold enrichment (6-mer frequency, TF over GST control)","1.02 fold enrichment (6-mer frequency, TF over GST control)","1.05 fold enrichment (6-mer frequency, TF over GST control)"
CTGCGT,"1.12 fold enrichment (6-mer frequency, TF over GST control)","1.15 fold enrichment (6-mer frequency, TF over GST control)","1.16 fold enrichment (6-mer frequency, TF over GST control)","1.13 fold enrichment (6-mer frequency, TF over GST control)","1.17 fold enrichment (6-mer frequency, TF over GST control)","1.18 fold enrichment (6-mer frequency, TF over GST control)","1.16 fold enrichment (6-mer frequency, TF over GST control)","1.12 fold enrichment (6-mer frequency, TF over GST control)","1.24 fold enrichment (6-mer frequency, TF over GST control)","1.07 fold enrichment (6-mer frequency, TF over GST control)","1.09 fold enrichment (6-mer frequency, TF over GST control)","1.31 fold enrichment (6-mer frequency, TF over GST control)","1.09 fold enrichment (6-mer frequency, TF over GST control)","1.3 fold enrichment (6-mer frequency, TF over GST control)","1.09 fold enrichment (6-mer frequency, TF over GST control)","1.07 fold enrichment (6-mer frequency, TF over GST control)","1.11 fold enrichment (6-mer frequency, TF over GST control)"
